Data on 96 compounds can be found in ChEMBL document CHEMBL3988442, “University of Dundee, Small-Polar-MMV Screening Library” (2021).

SMILES strings stand for the structures. Out of some 48,000 compounds screened, about 13,000 (27%) showed an effect of 50% or more. This is one part of the list.

The assay has as its system Wolbachia pipientis. As to the kind of experiment: Anti-Wolbachia Cell-Based Screen. The note with it: 5 µM. In kind it is functional. On the set-up: scale not given: in the data most compounds retested in dose-response had high values.
For the compound `Cc1csc2c(=O)n3c(nc12)CCN(C(=O)c1cccnc1)CC3`, the “Percent Effect” value stood at -6.131%. With `O=C(CNC1CCc2ncnn2C1)N(Cc1cccs1)C1CC1` (stereo unspecified) the figure was 0.7257%; with `CNC(=O)CCN1CCCC1c1ccccc1Br` (stereo unspecified), 10.79%. Under `CCC(C)C(=O)NCc1ccn(-c2ccc(F)cc2)n1` (stereo unspecified) stands -3.834%.

Regarding `Cc1ncc(-c2ccnc(N3CCCCCC3)n2)c(-c2cccnc2)n1`, the “Percent Effect” value is -6.559%. On to `COCC(=O)Nc1ccc([C@@H](O)[C@H]2COCC(=O)N2CC(C)C)cc1`, for which the “Percent Effect” value was 0.04576%. For `O=C(CCc1cscn1)N1CCCC(c2ccn[nH]2)C1` (stereo unspecified), the “Percent Effect” value came to -4.951%. Turning to `COc1cc(NC2CCCNC2)cc(OC)c1` (stereo unspecified), the “Percent Effect” value amounted to -9.333%. With `COc1ccc(-c2ccncc2)cc1CNC1CCCC1` the figure was -7.134%; with `Cc1cc(C)n(C2CN(c3nc(N)nc4c3CCCC4)C2)n1`, 12.27%; with `CC(C)c1cc(NC(=O)c2ccc([S+]([O-])C(C)C)cc2)[nH]n1` (stereo unspecified), 112.1%.

Take `Nc1ccc(CC2COc3ccccc3C2)cn1` (stereo unspecified): the “Percent Effect” value turned out to be 18.77%.

Consider `COC(=O)CCN1CCCC1c1cccc2c1OCCO2` (stereo unspecified), for which the “Percent Effect” value is 6.335%.

As to `Cc1ccccc1OCCSc1nnc(CC2CCS(=O)(=O)C2)n1C` (stereo unspecified), the “Percent Effect” value is recorded as 3.275%. On to `CCC(=O)N1CCC(Cc2cc(Nc3ncccn3)ncn2)CC1`, for which the “Percent Effect” value turned out to be 93.47%. Under `COc1cc(N2CCC3(CC2)CCN(c2cccnc2)C3=O)ncn1.O=C(O)C(F)(F)F` stands -8.044%; under `CCn1c(CNC(=O)c2ccc(N(C)C)nc2)nc2ccccc21`, 8.635%. Under `CNc1cncc(C2CCCN2Cc2ccnc(C)n2)n1` (stereo unspecified) stands 94.65%; under `Cc1ccc(CN2CC[C@H]3CO[C@H](CN(C)Cc4ccco4)[C@H]3C2)s1.O=C(O)C(F)(F)F.O=C(O)C(F)(F)F`, 10.16%. Under `Cc1cnn(CCC(=O)N2CCN(c3ccc(C#N)cn3)CC2)c1` stands 122.4%. For the compound `CCn1cc(-c2nn3c(C(C)C)nnc3s2)c(C)n1`, the “Percent Effect” value stood at 106.3%. Under `CC(Oc1ccc(F)cc1)C(=O)N(CC(N)=O)C1CCCC1` (stereo unspecified) stands -8.353%.

For `O=C(C1CC1)N1CC2(CCN(CC3CC3)CC2)c2cc(F)ccc21.O=C(O)C(F)(F)F`, the “Percent Effect” value is -39.82%. With `Cc1ccc(S(=O)(=O)N2CCC(N3CCCCC3)CC2)cc1C`, the “Percent Effect” value was 2.331%. Under `Cc1cc(C(=O)N2CCC(NC(=O)c3cccnc3)CC2)c(C)o1` stands -8.9%. Under `CNC(=O)[C@@]12CCO[C@@H]1CCN(S(=O)(=O)c1cccc(F)c1)C2` stands -9.413%; under `Cc1ccc(O)c(CN(Cc2ccccc2)Cc2nccs2)n1`, 11.33%; under `CN1CC2(CCN(S(=O)(=O)C3CC3)CC2)c2ccccc21.O=C(O)C(F)(F)F`, -12.74%. As for `O=C1CCN(C(=O)CCc2cc(Br)cs2)CCN1`, the “Percent Effect” value is given as -5.326%. Under `Cc1ncnc2c1CCN(Cc1nccs1)CC2.O=C(O)C(F)(F)F` stands -9.134%; under `COc1ccc(CCC(=O)NCc2cc(C)on2)cc1`, 0.6679%; under `Cc1nnc(NCc2ccc(F)cc2)o1`, 4.213%. Under `CS(=O)(=O)N1CC(c2ccnc(Nc3ccccn3)n2)C1` stands 102.3%. With `CC(NC(=O)Cn1cccn1)c1ccc2c(c1)OCCO2` (stereo unspecified) the figure was 96.81%; with `Cc1ccsc1CCNC(=O)CCC1CCCCN1C` (stereo unspecified), 3.946%; with `CC(C)(C)c1n[nH]c(C2CN(C(=O)c3cc(C4CC4)[nH]n3)CCO2)n1` (stereo unspecified), 116%. For the compound `CN(C)C(=O)COCc1cncc2c1CCN(Cc1ccccc1)C2.O=C(O)C(F)(F)F.O=C(O)C(F)(F)F`, the “Percent Effect” value is reported as -0.7445%. For the compound `CSCc1nc(CCNC(=O)c2cnn(C(C)C)c2)cs1`, the “Percent Effect” value is -0.3441%.

Regarding `O=C(CCc1ccccn1)N1CCCC1`, the “Percent Effect” value turned out to be 132.5%. Under `Cc1noc(C[C@@H]2COC[C@H]3CN(C(=O)C4=CCCC4)C[C@@H]23)n1` stands -8.987%. Under `Cc1nc(CSc2ccc(C(F)(F)F)cn2)no1` stands -11.09%. Regarding `Cc1nsc(N2CCCN(c3nc(C4CC4)ns3)CC2)n1`, the “Percent Effect” value was 3.492%. With `Cn1cccc1CN1CCC2(CCCN(C(=O)c3cccnc3)C2)CC1.O=C(O)C(F)(F)F.O=C(O)C(F)(F)F` the figure was 3.692%; with `CC(=O)N1CCC2(CC1)CN(C(=O)[C@@H]1CSCN1)c1ccc(Cl)cc12.O=C(O)C(F)(F)F`, 102.4%. Under `Cc1cc(C)n(-c2ccc(N3CCCSCC3)nc2)n1` stands 0.3589%; under `Cn1nc2c(cc1=O)CN(Cc1nnc(-c3ccco3)o1)CC2`, -2.817%; under `Cn1cc(C(O)CNC(=O)c2cc(Br)ccc2Cl)cn1` (stereo unspecified), 133.1%. Under `Cc1n[nH]cc1CNC1(c2ccc(Br)cc2)CC1` stands -6.578%; under `Fc1ccc(CN2CCCC2Cn2cncn2)c2ncccc12` (stereo unspecified), 11.89%. Regarding `Cc1noc(C(C)N2CCN(CC(=O)N3CCCC3)CC2)n1` (stereo unspecified), the “Percent Effect” value came to 104.8%.

Turning to `CCc1nnc2n1CCN(CC(=O)Nc1sccc1C#N)C2`, the “Percent Effect” value is given as 8.043%. Under `Cc1ccsc1CN1CCn2c(COc3cccnc3)cnc2C1C.O=C(O)C(F)(F)F.O=C(O)C(F)(F)F` (stereo unspecified) stands 105.4%; under `CCN1CC(c2ccccc2)CC2(CCN(Cc3ncc[nH]3)CC2)C1` (stereo unspecified), -4.226%; under `O=C(C[C@@H]1COC[C@H]2CN(Cc3ccncc3)C[C@@H]12)N1CCOCC1.O=C(O)C(F)(F)F.O=C(O)C(F)(F)F`, 3.799%. Take `CN(Cc1nc(C2CC2)no1)C1CCS(=O)(=O)C1` (stereo unspecified): the “Percent Effect” value came to -44.33%. Under `Cn1cccc1-c1cc(C(=O)N2CCCC2c2nccs2)[nH]n1` (stereo unspecified) stands -11.21%; under `O=C(NC1CCCCC1)N1CCC(n2cc(-c3ccccn3)nn2)CC1`, -3.255%. With `Cc1cc(-c2cnc(NC3CCCC3)nc2-c2ccoc2C)on1` the figure was -4.074%; with `Cc1nc(COc2nc(C(C)C)no2)cs1`, 5.061%; with `O=C(c1cccs1)N1CCCC(c2cc(C(F)F)n3ncnc3n2)C1` (stereo unspecified), 74.84%.

Consider `CCN1CCO[C@@H]2CN(C(=O)NCc3ccccc3)CC[C@@H]2C1`, for which the “Percent Effect” value stood at 91.66%. With `CS(=O)(=O)c1ccc(O[C@H]2COCCN(C(=O)c3ccno3)C2)cc1` the figure was -17.98%. Consider `Cc1cc(C)n(CC2CCCCN2CC(=O)Nc2nncs2)n1` (stereo unspecified), for which the “Percent Effect” value is recorded as -4.796%.

For `c1ccc(CCCN2CCN(CCn3cncn3)CC2)cc1`, the “Percent Effect” value was determined as 3.655%. Under `CC(=O)NCCCSC1CCN(c2ccccc2F)C1=O` (stereo unspecified) stands -10.73%; under `CN(Cc1n[nH]c2c1CCCC2)C(=O)c1cccc(CCC(C)(C)O)c1`, -30.85%; under `COCCN1CCC(CNC(=O)C2(c3cccc(Cl)c3)CC2)C1` (stereo unspecified), 119%. Regarding `Cc1ccc(NC(=O)NCC(c2cnn(C)c2)N(C)C)c(C)c1` (stereo unspecified), the “Percent Effect” value is reported as -2.112%. Under `O=C(Nc1ccncc1)NC1CCN(c2ccccc2Cl)C1=O` (stereo unspecified) stands 1.637%. Under `COCC(=O)Nc1ccnc(OCCN(C)C)c1` stands 5.238%.

With `O=C(CN1C(=O)CCC1=O)NCc1nn(C2CCCC2)c2c1CCCC2`, the “Percent Effect” value is -9.274%. Under `CCCc1cc(=O)[nH]c2nnc(SCC(C)=O)n12` stands 15.46%; under `O=S(=O)(CCNCc1ccc2c(c1)CCO2)N1CCOCC1`, 0.3646%.

As to `CC(=O)c1ccccc1C(=O)NCC1(CO)CC1`, the “Percent Effect” value is recorded as -16.93%. Under `c1ncn(CC2CN(CC3CCCC3)CCO2)n1` (stereo unspecified) stands -0.8263%; under `CCOCCOc1ccc(S(=O)(=O)N2CCc3c(nc[nH]c3=O)C2)cc1`, 99.77%. Under `Cn1cnnc1C1CCCN(C(=O)c2ccc3c(c2)OCCO3)C1` (stereo unspecified) stands -7.071%; under `N#Cc1ccc(S(=O)(=O)Nc2ccccc2C#N)cn1`, -3.183%. With `CN1C(=O)CCN(C(=O)C2CCCCC2)c2ccccc21` the figure was -31.28%.

Consider `COCCC(=O)N1CCCC1c1nccnc1Nc1ncccn1` (stereo unspecified), for which the “Percent Effect” value is 132.2%. On to `Cc1nn(C)c(Cl)c1C1CCCN1C(=O)c1cnccn1` (stereo unspecified), for which the “Percent Effect” value is 91.27%. On to `COCCC1(CO)CCCN(Cc2ccncc2)C1` (stereo unspecified), for which the “Percent Effect” value is reported as -9.658%. With `Cc1nc(CN2CCC3(CCN(Cc4cnn(C)c4)CC3)C2=O)cs1.O=C(O)C(F)(F)F.O=C(O)C(F)(F)F` the figure was 102.9%; with `CN([C@@H]1CC[C@@H](N2CCOCC2)[C@@H]1O)S(=O)(=O)c1ccccc1`, 122.9%. With `CCc1nc(CN(C)C2CCN(CCNS(=O)(=O)CC)C2)no1` (stereo unspecified), the “Percent Effect” value was 8.032%. Under `O=c1c2cnc(N3CCOCC3)nc2ccn1-c1ccccc1` stands 4.201%. `CC(OCC1CC1)C(=O)Nc1nccn1Cc1ccccc1` (stereo unspecified): the “Percent Effect” value was -19.61%. Consider `COc1ccc(C)cc1CN1CCCC1Cn1nc(C)nc1C` (stereo unspecified), for which the “Percent Effect” value is on record as 2.525%. With `CCN1CCC2(CN(C(=O)N(C)C)CC23CCNCC3)C1=O.O=C(O)C(F)(F)F` (stereo unspecified) the figure was -16.29%; with `O=C(c1cnccn1)N1CCN(Cc2cccnc2)c2ncccc2C1`, 97.13%. Turning to `CCOC(C)c1noc(CN2CCCNCC2)n1` (stereo unspecified), the “Percent Effect” value is reported as 2.297%.

Regarding `Cc1ccc(CN2CC(C(=O)N3CCCC3)C3(CCOCC3)C2)s1.O=C(O)C(F)(F)F` (stereo unspecified), the “Percent Effect” value turned out to be -16.58%. Under `CC(C)C(=O)N1CCC12CCCN(C(=O)c1ccnnc1)C2` (stereo unspecified) stands -3.572%; under `c1cncc(-c2nnc([C@H]3CCN(CC4CC4)C3)o2)c1`, 10.36%. Under `O=C(NCCNc1cnccn1)N1CCCCCC1` stands 67.88%. With `CCN1CCC2(CC1)CN(C(C)=O)c1ccc(C)cc12` the figure was -4.945%.
